According to ChEMBL document CHEMBL1157539, “Thousands of chemical starting points for antimalarial lead identification” (Nature, 2010):

What follows are compounds tested on Plasmodium falciparum (assay: GSK_TCMDC: Inhibition of Plasmodium falciparum 3D7 in whole red blood cells, using parasite LDH activity as an index of growth. Test compounds present at 2uM).
Type: functional

| SMILES | Inhibition [%] |
| --- | --- |
| O=C(NCCCN1CCCCC1)c1cccc(Nc2nccc(Nc3ccc(Oc4ccccc4)cc3)n2)c1 | 96 |
| Cc1nnc(-c2ccc3ccccc3c2)c2cn(-c3cccc([N+](=O)[O-])c3)nc12 | 91 |
| CCC(C)(C)c1ccc(OCCCC(=O)Nc2ccc(Cl)c([N+](=O)[O-])c2)c(C(C)(C)CC)c1 | 92 |

These compounds were tested on Plasmodium falciparum (assay: GSK_TCMDC: Inhibition of Plasmodium falciparum Dd2 in whole red blood cells, using parasite LDH activity as an index of growth. Test compounds present at 2uM).
Type: functional

| SMILES | Inhibition [%] |
| --- | --- |
| COc1ccc(Nc2ncc3c(-c4cccc(NC(=O)Cc5cccc(O)c5)c4)c[nH]c3n2)cc1OC | 96 |
| CN(Cc1ccc(-c2ccc(C(F)(F)F)cc2)cc1)C(=O)Cn1c(CCc2cccc(F)c2F)cc(=O)c2ccc(OCCCN3CCCCC3)cc21.O=C(O)C(O)C(O)C(=O)O | 90 |
| CN1CCCC1CCNCc1cccc(-c2cnc(N3CCCC(C)(C)C3)nc2)c1 (stereo not drawn) | 95 |
| Cc1cc(F)ccc1Oc1nc(Nc2ccc(N3CCOCC3)c(F)c2)nc2c1S(=O)(=O)CCC2.Cl | 98 |
| Cc1c(C)n(C2CCCC2)c2ncnc(OC3CCN(CC(=O)NC4CC4)CC3)c12 | 92 |
| CNC(=O)c1cnc(Nc2ccc3[nH]c(=O)[nH]c3c2)nc1Nc1cccc(OC(C)C)c1.O=C(O)C(F)(F)F | 94 |
| N#Cc1ccc(-c2ccc(C(=O)NCCCCN3CCC(c4nc5ccccc5[nH]4)CC3)cc2)cc1 | 13 |
| O=C(Cc1ccc(Cl)cc1)NC1CCN(c2ccnc3cc(Cl)ccc23)C1.O=C(O)C(F)(F)F (stereo not drawn) | 99 |
| COc1ccccc1-n1c(-c2ccc3ccccc3c2)csc1=NC(=O)c1ccccc1 | 79 |
| COc1ccc2nccc([C@@H](O)CN3CCC(NCc4cc5cc([N+](=O)[O-])ccc5[nH]4)CC3)c2c1.O=C(O)C(=O)O | 57 |
| CCN(CC)CCN(Cc1ccc(-c2ccc(C(F)(F)F)cc2)cc1)C(=O)Cn1c(CCc2cc(F)cc(F)c2F)nc(=O)c2ccccc21.O=C(O)C(O)C(O)C(=O)O | 77 |
| Cc1ccc(Cl)cc1NC(=O)c1c(-c2ccccc2Cl)noc1C | 37 |
| CC(CN(C)C)Oc1ccc2nc(-c3cccc(OCc4ccccc4)c3)[nH]c2c1C#N (stereo not drawn) | 94 |
| COc1ccc(OC)c(NC(=O)c2c(-c3c(F)cccc3Cl)noc2C)c1 | 25 |
| CCNc1cc(C(=O)N[C@@H](Cc2ccccc2)[C@H](O)CNCc2cc(C#N)ccc2OC)cc(N2CCCC2=O)c1.O=C(O)C(F)(F)F | 51 |
| COc1ccc2nccc(N3CCC(SCCNS(=O)(=O)c4ccc5c(c4)NC(=O)CS5)C3)c2n1.Cl (stereo not drawn) | 17 |
| Cc1cc(C2CCN(CCCCNC(=O)c3ccc(-c4ccc(C#N)cc4)cc3)CC2)c(C)cc1OCCO | 68 |
| CCN1C(c2ccc(Cl)cc2)C(CNCc2ccccc2O)CC1(C)CO (stereo not drawn) | 99 |
| Cc1c(-c2cccc(Br)c2)[nH]c2nc(N)nc(N)c12 | 61 |
| COc1ccc(Nc2nc(N3CCCC3)c3ccccc3n2)cc1.Cl | 98 |

| SMILES | Inhibition [%] |
| --- | --- |
| Cc1cccc2nc(-c3ccc(-c4ccc(CNCc5cccc(N)c5)cc4)s3)[nH]c12.O=C(O)C(F)(F)F | 78 |
| CN1CCN(c2ccc(Cl)cc2NC(=O)C2COc3ccccc3O2)CC1 (stereo not drawn) | 44 |
| CS(=O)(=O)NCCCNCc1ccc(-c2ccc(-c3nc4cc(C(F)(F)F)ccc4[nH]3)cc2)cc1.O=C(O)C(F)(F)F | 83 |
| OCC(c1ccccc1)n1c(COc2ccc(Cl)cc2)nc2c(OCCCN3CCCCC3)cccc21 (stereo not drawn) | 68 |
| Cc1cccc2nc(-c3ccc(-c4cccc(NC(=O)NCc5ccccc5)c4)cc3)[nH]c12 | 0 |
| FC(F)(F)c1ccc2[nH]c(-c3cccc(-c4cccc(CNCC5CCCO5)c4)c3)nc2c1.O=C(O)C(F)(F)F (stereo not drawn) | 96 |
| CN(C)Cc1ccc2cc(NC(=O)c3ccc(-c4ccc(Cl)cc4)cc3)ccc2c1 | 22 |
| O=[N+]([O-])c1ccc2nccnc2c1 | 0 |
| C=CCC(C)n1ncc2c3c(N)nc(N)nc3ccc21 (stereo not drawn) | 95 |
| O=C(Nc1ccc(Cn2ncc(N3CCNCC3)c(Cl)c2=O)cc1)Nc1ccc(-c2ccccc2)cc1.O=C(O)C(F)(F)F | 33 |
| O=C(Nc1ccc(F)cc1)c1nc2ccccc2nc1Cl | 62 |
| Cc1ccccc1C1CCN(c2ccc(C(=O)NC3CC3)cn2)CC1.O=C(O)C(F)(F)F | 95 |
| O=C(Nc1cccc(CN2CCN(C(=O)c3cccc(Cl)c3)CC2)c1)c1ccco1.O=C(O)C(F)(F)F | 94 |
| COc1cc(NC(=O)CCCCCCCN2CCN(C)CC2)c2ncccc2c1 | 83 |
| COc1ccc(CN2CCC2=O)c(OC)c1 | 96 |
| Cc1cc(N2CCCCC2)nc2ccc(NC(=O)c3cncc(Br)c3)cc12 | 86 |
| Cl.Fc1cccc(COc2ccc(Nc3ncnc4ccc(-c5nnc(C(F)(F)F)o5)cc34)cc2Cl)c1 | 77 |
| O=C(NCCCN1CCCCC1)c1cccc(Nc2nccc(Nc3ccc(Oc4ccccc4)cc3)n2)c1 | 12 |
| Cc1nnc(-c2ccc3ccccc3c2)c2cn(-c3cccc([N+](=O)[O-])c3)nc12 | 67 |
| CCC(C)(C)c1ccc(OCCCC(=O)Nc2ccc(Cl)c([N+](=O)[O-])c2)c(C(C)(C)CC)c1 | 88 |
